# Where “and” joins values, the source holds several entries; their conditions need not be identical. Identical values can stand only once. Results filed as inconclusive are left out. Entries that show only a call come without a potency. Calls of active or inactive are those of the source. Unless noted, the call rests on the fitted dose curve; in most records, active means well fitted curve in the direction sought with a large enough effect; inconclusive means small, poorly fitted or top-dose-only effect, or another doubt; inactive means no such curve, though single readings can be large; an effect the other way counts as inactive or inconclusive.
# Experiments:
# [1] = target: Cytochrome P450 3A4 (Homo sapiens) (UniProt P08684); test: qHTS Assay for Inhibitors and Substrates of Cytochrome P450 3A4 (AID 884); further: nearly all actives have a fitted effect of over 50% in size
# In short: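 20 nM human CYP3A4 with 25 uM Luciferin-PPXE (at KM) in 200 mM KPO4, preincubated 10 min with compound; NADPH regeneration started a 60 min RT reaction. Luciferin detected by luminescence, normalized to 57 uM ketoconazole as full inhibition.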
# [2] = qHTS Assay for Lipid Storage Modulators (AID 1519; calls by dose curve); conditions: Drosophila S3 cells, BODIPY lipid droplet/cell ratio, laser cytometry, cells loaded with oleic acid
# In short: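 Cells seeded at 5,000 per well were treated with compounds over a concentration series and loaded with oleic acid (400 uM, as added). Lipid droplet fluorescence (488 nm excitation, 500-530 nm channel) was read by laser-scanning cytometry and normalized to 20 uM Triacsin C.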
# [3] = target: Ubiquitin carboxyl-terminal hydrolase 1 (Homo sapiens) (UniProt O94782); test: Inhibitors of USP1/UAF1: Pilot qHTS (AID 504865);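 further: rhodamine fluorescence freed from ubiquitin-rhodamine substrate followed over time; top concentration of the series differs between compounds; nearly all actives have a fitted effect of over 35% in size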
# Chain of Ubiquitin carboxyl-terminal hydrolase 1 (Homo sapiens) (O94782 whole entry, looked up): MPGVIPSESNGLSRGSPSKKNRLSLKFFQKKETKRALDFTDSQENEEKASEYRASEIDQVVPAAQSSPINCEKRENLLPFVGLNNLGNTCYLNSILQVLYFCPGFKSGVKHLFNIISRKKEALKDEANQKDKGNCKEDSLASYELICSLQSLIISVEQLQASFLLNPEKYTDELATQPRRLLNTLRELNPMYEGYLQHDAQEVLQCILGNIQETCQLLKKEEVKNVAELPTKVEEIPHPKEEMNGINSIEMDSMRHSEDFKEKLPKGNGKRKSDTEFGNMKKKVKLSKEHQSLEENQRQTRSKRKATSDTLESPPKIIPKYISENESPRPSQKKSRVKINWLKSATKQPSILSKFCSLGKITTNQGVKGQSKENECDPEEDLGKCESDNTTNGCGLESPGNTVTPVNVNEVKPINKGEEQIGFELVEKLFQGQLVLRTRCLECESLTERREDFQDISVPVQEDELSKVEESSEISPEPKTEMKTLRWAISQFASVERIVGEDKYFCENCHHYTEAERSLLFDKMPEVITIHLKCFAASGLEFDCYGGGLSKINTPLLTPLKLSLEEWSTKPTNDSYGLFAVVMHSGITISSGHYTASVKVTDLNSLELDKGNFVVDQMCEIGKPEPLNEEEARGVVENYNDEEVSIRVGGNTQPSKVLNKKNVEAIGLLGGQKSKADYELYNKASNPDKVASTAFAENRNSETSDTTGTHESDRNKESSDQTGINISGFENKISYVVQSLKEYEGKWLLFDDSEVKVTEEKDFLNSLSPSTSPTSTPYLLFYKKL
# In short: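 USP1/UAF1 complex (1nM) preincubated with compound 15 min at room temperature, then Ub-Rho substrate (150nM final) added. Fluorescence read kinetically at 480/540 nm, 6 reads every 60 seconds. Buffer: 50mM HEPES pH 7.8, 0.5mM EDTA, 0.1 mg/ml BSA, 1mM TCEP, 0.01% Tween-20.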
# [4] = target: DNA dC->dU-editing enzyme APOBEC-3G (Homo sapiens) (UniProt Q9HC16); test: qHTS for inhibitors of Vif-A3G interactions: Validation (AID 588379)
# Chain of DNA dC->dU-editing enzyme APOBEC-3G (Homo sapiens) (Q9HC16 whole entry, looked up): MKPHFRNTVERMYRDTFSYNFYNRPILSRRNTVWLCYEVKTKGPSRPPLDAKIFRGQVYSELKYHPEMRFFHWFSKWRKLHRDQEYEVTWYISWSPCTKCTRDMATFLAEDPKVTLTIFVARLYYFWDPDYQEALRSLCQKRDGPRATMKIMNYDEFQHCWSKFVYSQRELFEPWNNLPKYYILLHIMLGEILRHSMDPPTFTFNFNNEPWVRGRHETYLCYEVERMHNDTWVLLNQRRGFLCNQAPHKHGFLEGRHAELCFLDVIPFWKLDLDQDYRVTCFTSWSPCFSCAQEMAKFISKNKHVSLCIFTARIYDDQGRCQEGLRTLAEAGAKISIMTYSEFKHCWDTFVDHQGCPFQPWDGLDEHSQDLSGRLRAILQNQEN
# In short: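 HeLa cells stably expressing Vif and A3G-eYFP, 700 cells/well, incubated overnight at 37 deg C, then exposed to compound overnight at 37 deg C. Inhibition of Vif-mediated degradation read as increased yellow fluorescence (Ex 488/Em 500-530) by laser-scanning cytometry.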
# [5] = system: Zika virus NS2B-NS3 protease; test: Primary screen GU AMC qHTS for Zika virus inhibitors (AID 1347154); further: nearly all actives have a fitted effect of over 70% in size
# In short: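 Unlinked Zika NS2B hydrophilic domain–NS3 protease complex at 25 nM in 10 mM Tris-HCl pH 8.0, 0.01% Tween 20, with an AMC peptide substrate. Fluorescence change (340/450 nm) over 15 min at room temperature, normalized to controls, fitted to 4-parameter Hill.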
# [6] = Primary qHTS for small molecule stabilizers of the endoplasmic reticulum resident proteome: Secreted ER Calcium Modulated Protein (SERCaMP) assay (AID 1508630)
# In short: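 GLuc-SERCaMP-expressing SH-SY5Y cells, pretreated 16 h with compound, are challenged with thapsigargin to empty ER calcium stores; after 4 h, coelenterazine is added directly to the medium and luminescence is imaged.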
# [7] = target: Glutathione peroxidase 1 (Homo sapiens) (UniProt P07203); test: Primary qHTS Assay for Inhibitors of Recombinant Selenoprotein Glutathione Peroxidase 1 (GPX1) (AID 1845191); further: nearly all actives have a fitted effect of over 65% in size
# Chain of Glutathione peroxidase 1 (Homo sapiens) (P07203 whole entry, looked up): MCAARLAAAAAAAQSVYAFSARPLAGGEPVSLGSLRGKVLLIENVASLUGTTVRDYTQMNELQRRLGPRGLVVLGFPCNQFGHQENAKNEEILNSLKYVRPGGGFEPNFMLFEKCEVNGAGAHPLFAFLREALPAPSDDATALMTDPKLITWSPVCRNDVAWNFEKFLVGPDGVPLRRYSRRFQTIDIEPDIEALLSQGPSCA
# In short: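 GR-coupled assay: compounds preincubated 30 min at room temperature with GPX1, then reaction started with CHP; final 10 nM GPX1, 1 mM GSH, 0.5 mM CHP, 0.5 mM NADPH, 100 nM GR, 0.01% BSA, pH 7.5 Tris buffer. NADPH fluorescence (340/450 nm) read at 0 and 15 min.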
# [8] = target: Phospholipid hydroperoxide glutathione peroxidase GPX4 (Homo sapiens) (UniProt P36969); test: Primary qHTS Assay for Inhibitors of Recombinant Selenoprotein Glutathione Peroxidase 4 (GPX4) (AID 1845192); conditions: outcome: dose series up to 50 µM unless noted; further: nearly all actives have a fitted effect of over 65% in size
# Chain of Phospholipid hydroperoxide glutathione peroxidase GPX4 (Homo sapiens) (P36969 whole entry, looked up): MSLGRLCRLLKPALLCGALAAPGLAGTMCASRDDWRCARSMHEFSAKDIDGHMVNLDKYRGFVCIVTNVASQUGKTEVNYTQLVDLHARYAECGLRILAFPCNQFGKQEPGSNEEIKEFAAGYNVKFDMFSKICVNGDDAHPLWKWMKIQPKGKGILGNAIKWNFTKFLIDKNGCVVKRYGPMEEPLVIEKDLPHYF
# In short: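 GR-coupled assay: recombinant GPX4 preincubated 30 min with compound at room temperature; final 200 nM GPX4, 1 mM GSH, 0.5 mM cumene hydroperoxide, 0.5 mM NADPH, 100 nM GR, 0.01% BSA, pH 7.5 Tris. NADPH fluorescence (340/450 nm) read at 0 and 15 min.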
# [9] = AP1 Signaling Pathway (AID 357; active means well fitted curve in either direction with a large enough effect, not every such curve was filed as active;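 further: ME-180 reporter cells stimulated with EGF at its EC50 level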); conditions: ME-180 AP-1-bla reporter, EGF-induced, beta-lactamase ratio, 5 h; at 17.2 µM (top of the series)
# In short: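 Cells are seeded overnight, exposed to compound titrations and an EC50 level of EGF for 5 hours at 37 °C, then loaded with CCF4 dye for 2.5 hours. Beta-lactamase activity under the AP-1 element is read as a blue/green ratio.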
# [10] = NFAT Signaling Pathway (AID 444; active means well fitted curve in either direction with a large enough effect, not every such curve was filed as active;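 further: carbachol stimulus at about its EC50 of 1 µM final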); conditions: Jurkat NFAT-bla M1, carbachol, beta-lactamase ratio, 5 h; at 17.2 µM (top of the series)
# In short: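 Jurkat cells with NFAT-driven β-lactamase reporter and co-expressed M1 receptor, stimulated with carbachol (final 1 uM, ~EC50), compound titration, 5 h at 37 °C. CCF4 loaded 1 h at RT; 460/530 nm ratio gave %activity and AC50.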
# [11] = Stat Signaling Pathway (AID 446; active means well fitted curve in either direction with a large enough effect, not every such curve was filed as active;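 further: ME-180 cervical cancer cells given 40 pM IL-6 alongside compound; SIE-controlled beta-lactamase reporter measured as 460/530 nm FRET emission ratio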); conditions: ME-180 SIE beta-lactamase reporter, IL-6 stimulated, 5 h; at 17.2 µM (top of the series)
# In short: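 ME-180 SIE-bla cells; overnight plating; cpd + IL-6 40 pM, 5 h, 37 C; LiveBLAzer 2.5 h RT; 460/530 nm emission ratio. Normalized to 300 pM IL-6 and 125 nM JAK inhibitor controls.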
# [12] = target: Glucocorticoid receptor (Homo sapiens) (UniProt P04150); test: GR-GFP Redistribution (AID 450;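 active means compounds whose dose series gives a full or clear partial fitted curve of increased nuclear translocation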; further: potency means the concentration at half of the fitted maximal effect); conditions: U2OS GR-GFP nuclear translocation, laser cytometry, 2 h
# Chain of Glucocorticoid receptor (Homo sapiens) (P04150 whole entry, looked up, the tested form may be a part): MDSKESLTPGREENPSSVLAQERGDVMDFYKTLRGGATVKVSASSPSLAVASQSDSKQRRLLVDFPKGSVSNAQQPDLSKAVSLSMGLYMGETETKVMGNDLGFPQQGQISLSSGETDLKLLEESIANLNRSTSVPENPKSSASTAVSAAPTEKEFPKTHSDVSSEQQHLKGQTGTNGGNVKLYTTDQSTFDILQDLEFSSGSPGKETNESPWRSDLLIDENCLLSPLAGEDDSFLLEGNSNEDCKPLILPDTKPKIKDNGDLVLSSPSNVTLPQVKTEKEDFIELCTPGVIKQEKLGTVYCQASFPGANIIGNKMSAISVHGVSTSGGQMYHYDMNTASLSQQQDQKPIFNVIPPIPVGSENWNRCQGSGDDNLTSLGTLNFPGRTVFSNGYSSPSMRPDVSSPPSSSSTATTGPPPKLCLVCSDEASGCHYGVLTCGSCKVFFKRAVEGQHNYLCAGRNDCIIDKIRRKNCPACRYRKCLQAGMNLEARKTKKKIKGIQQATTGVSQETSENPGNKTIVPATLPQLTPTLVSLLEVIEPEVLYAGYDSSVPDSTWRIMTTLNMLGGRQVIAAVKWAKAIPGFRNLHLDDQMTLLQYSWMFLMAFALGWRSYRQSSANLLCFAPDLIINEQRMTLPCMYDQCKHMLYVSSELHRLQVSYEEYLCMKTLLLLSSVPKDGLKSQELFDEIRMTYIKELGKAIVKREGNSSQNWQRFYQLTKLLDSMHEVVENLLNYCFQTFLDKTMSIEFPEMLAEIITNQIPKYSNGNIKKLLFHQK
# [13] = target: Glucocorticoid receptor (Homo sapiens) (UniProt P04150); test: GR-EFC Redistribution (AID 451; calls by dose curve; further: potency means the concentration at half of the fitted maximal effect); conditions: CHO-K1 GR-EFC translocation, beta-gal luminescence, 2 h
# In short: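 CHO-K1 cells expressing nuclear EA and GR-ED fragments of b-gal; compounds titrated up to 46 uM final, 2 h at 37 C. GR nuclear translocation read as complemented b-gal luminescence after 1 h RT detection.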
# [14] = target: Mitogen-activated protein kinase 10 (Mus musculus) (UniProt Q61831); test: JNK3 AlphaScreen Assay (AID 530; active means well fitted curve in either direction with a large enough effect, not every such curve was filed as active;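 further: kinase came from lysate of stimulated human HepG2 cells; signal reports phosphorylation of biotinylated GST-cJun 1-79 at Ser73 with 10 µM ATP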)
# In short: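 Pre-activated (IL-1β/TNFα) JNK3 in HepG2 lysates phosphorylates biotin-GST-cJun(1-79), 10 uM ATP; anti-phospho-cJun(Ser73) AlphaScreen read at room temperature, pH 7.6 Tris buffer. Compounds pre-incubated 15 min as titrations.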
# [15] = target: 3',5'-cyclic-AMP phosphodiesterase 4B (Homo sapiens) (UniProt Q07343); test: qHTS Assay for Inhibitors of PDE-IV (AID 607; active means well fitted activation curve with a large enough effect in the main read-out, with a control signal flat, not every such curve was filed as active)
# Chain of 3',5'-cyclic-AMP phosphodiesterase 4B (Homo sapiens) (Q07343 whole entry, looked up): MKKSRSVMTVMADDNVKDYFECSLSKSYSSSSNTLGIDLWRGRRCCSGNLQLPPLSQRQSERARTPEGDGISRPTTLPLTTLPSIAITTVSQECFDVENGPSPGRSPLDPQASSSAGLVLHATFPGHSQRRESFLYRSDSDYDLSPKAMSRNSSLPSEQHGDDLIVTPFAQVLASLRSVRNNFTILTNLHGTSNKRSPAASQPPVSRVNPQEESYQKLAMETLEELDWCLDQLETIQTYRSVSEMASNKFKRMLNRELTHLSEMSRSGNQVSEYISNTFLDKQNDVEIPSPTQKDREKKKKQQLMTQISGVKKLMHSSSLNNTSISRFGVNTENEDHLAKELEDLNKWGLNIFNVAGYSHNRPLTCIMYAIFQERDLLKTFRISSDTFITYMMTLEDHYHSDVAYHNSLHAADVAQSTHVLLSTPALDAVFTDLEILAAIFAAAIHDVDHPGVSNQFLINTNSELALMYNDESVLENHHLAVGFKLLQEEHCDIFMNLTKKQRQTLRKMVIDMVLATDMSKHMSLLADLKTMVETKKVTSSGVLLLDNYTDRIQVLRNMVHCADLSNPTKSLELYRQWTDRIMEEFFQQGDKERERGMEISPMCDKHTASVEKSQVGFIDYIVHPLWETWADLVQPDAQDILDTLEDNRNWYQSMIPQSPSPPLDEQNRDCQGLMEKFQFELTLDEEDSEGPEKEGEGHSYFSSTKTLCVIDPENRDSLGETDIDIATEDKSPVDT
# In short: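 ACTOne HEK293 cells carry a modified cAMP-gated CNG channel and express endogenous PDE4; plated 1000 cells/well, compounds up to 22.9 uM final. Membrane-potential dye fluorescence (ex 535/em 590) was read; parental cells received 10 uM forskolin + 100 uM RO 20-1724.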
# [16] = target: Rap guanine nucleotide exchange factor 3 (Homo sapiens) (UniProt O95398); test: Confirmatory qHTS for antagonist of cAMP-regulated guanine nucleotide exchange factor 3 (EPAC1) (AID 1645880); further: nearly all actives have a fitted effect of over 55% in size
# Chain of Rap guanine nucleotide exchange factor 3 (Homo sapiens) (O95398 whole entry, looked up): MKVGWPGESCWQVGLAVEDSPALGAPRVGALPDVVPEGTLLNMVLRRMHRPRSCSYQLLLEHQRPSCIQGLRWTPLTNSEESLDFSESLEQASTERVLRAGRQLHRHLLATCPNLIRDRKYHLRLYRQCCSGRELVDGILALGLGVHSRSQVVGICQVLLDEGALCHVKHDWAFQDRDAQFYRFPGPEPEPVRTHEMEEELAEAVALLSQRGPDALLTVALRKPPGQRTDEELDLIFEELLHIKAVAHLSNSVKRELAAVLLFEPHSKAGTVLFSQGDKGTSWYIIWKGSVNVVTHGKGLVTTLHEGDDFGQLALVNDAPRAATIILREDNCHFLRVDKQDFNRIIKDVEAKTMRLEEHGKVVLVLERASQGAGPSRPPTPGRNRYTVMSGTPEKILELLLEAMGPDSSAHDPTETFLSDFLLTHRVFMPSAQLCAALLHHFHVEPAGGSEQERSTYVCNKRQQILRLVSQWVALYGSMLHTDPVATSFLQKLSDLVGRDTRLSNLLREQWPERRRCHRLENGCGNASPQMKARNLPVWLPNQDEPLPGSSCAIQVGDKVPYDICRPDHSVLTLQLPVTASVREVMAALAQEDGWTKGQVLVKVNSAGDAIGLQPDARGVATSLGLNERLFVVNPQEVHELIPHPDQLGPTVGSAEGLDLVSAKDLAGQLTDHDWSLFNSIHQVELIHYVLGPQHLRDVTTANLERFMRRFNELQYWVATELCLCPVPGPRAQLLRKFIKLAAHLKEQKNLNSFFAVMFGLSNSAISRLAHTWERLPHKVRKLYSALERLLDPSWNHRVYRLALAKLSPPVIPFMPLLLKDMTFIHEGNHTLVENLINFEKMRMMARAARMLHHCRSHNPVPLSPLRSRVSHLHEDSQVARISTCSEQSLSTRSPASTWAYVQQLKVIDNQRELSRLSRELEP
# In short: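 Nucleotide exchange uses 100 nM EPAC1, 250 nM RAP1B-BODIPY-GDP and 50 uM GDP, with compounds in a concentration-titration series. After 5 min at room temperature, fluorescence (480 nm ex/540 nm em) is read every 5 min for 30 min. Data are normalized to control ATA and DMSO.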
# [17] = target: Rap guanine nucleotide exchange factor 3 (Homo sapiens) (UniProt O95398); test: Confirmatory qHTS for agonist of cAMP-regulated guanine nucleotide exchange factor 3 (EPAC1) (AID 1645881);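 further: EPAC1 catalysed release of BODIPY-GDP from Rap1B seen as fluorescence loss; nearly all actives have a fitted effect of over 75% in size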
# [18] = target: Rap guanine nucleotide exchange factor 4 (Homo sapiens) (UniProt Q8WZA2); test: Confirmatory qHTS for agonist of cAMP-regulated guanine nucleotide exchange factor 4 (EPAC2) (AID 1645884);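 further: nucleotide exchange releases bodipy-GDP from Rap1 and this lowers its fluorescence; nearly all actives have a fitted effect of over 65% in size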
# Chain of Rap guanine nucleotide exchange factor 4 (Homo sapiens) (Q8WZA2 whole entry, looked up): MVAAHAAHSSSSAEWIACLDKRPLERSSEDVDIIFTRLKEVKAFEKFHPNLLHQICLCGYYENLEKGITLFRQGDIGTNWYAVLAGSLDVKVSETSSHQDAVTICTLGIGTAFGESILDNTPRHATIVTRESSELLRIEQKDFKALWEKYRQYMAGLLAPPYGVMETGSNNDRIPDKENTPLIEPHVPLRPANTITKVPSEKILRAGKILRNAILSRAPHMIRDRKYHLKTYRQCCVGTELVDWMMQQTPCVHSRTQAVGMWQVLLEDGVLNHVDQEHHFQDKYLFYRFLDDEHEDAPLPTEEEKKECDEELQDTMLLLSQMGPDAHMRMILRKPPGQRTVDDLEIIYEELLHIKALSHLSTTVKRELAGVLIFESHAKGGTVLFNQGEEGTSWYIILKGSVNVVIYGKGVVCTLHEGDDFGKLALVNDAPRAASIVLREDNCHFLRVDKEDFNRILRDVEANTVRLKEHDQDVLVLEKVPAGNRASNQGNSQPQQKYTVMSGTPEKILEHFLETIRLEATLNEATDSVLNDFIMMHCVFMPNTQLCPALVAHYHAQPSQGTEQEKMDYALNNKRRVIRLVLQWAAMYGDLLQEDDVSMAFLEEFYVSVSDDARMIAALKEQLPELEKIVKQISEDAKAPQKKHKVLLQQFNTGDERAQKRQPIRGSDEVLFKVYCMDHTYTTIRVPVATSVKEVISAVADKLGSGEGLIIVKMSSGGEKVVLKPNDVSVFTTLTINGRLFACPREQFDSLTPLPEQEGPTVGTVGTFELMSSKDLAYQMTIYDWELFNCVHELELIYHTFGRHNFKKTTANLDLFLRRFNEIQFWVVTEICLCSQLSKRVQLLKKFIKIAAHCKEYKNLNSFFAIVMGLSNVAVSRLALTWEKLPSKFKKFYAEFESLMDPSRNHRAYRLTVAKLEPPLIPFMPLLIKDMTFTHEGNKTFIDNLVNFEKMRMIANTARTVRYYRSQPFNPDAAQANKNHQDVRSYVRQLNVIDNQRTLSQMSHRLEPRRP
# [19] = target: Rap guanine nucleotide exchange factor 4 (Homo sapiens) (UniProt Q8WZA2); test: Confirmatory qHTS for antagonist of cAMP-regulated guanine nucleotide exchange factor 4 (EPAC2) (AID 1645885); further: nearly all actives have a fitted effect of over 25% in size
# [20] = measured here: cell count channel max response
# [21] = measured here: lipid channel max response
smiles,measurement,setting,value
N[C@H](Cc1cnc[nH]1)C(=O)O,Potency,[1],inactive
same,"activity change, negative = inhibition",[2]; at 57.5 µM (top of the series),-0.699% (inactive)
same,max response,[2]; [20],-9.8%
same,max response,[2]; [21],-11.7%
same,Potency,[3],inactive
same,Potency,[4],inactive
same,Potency,[5],inactive
same,Potency,[6],inactive
same,Potency,[7],inactive
same,Potency,[8],inactive
CCCCCCCC(=O)OC[C@H](CO)OC(=O)CCCCCCC,"activity change, negative = inhibition",[5],4.76% [at 6.83 µM] (inactive)
same,"activity change, negative = inhibition",[6],-8.21% [at 3.88 µM] (inactive)
CN(C)CCCSC(=N)N,"activity change, negative = inhibition",[9],2.97% (inactive)
same,"activity change, negative = inhibition",[10],-13.3% (inactive)
same,"activity, negative = inhibition",[11],-1.52% (inactive)
same,Potency,[12],> 20.6 µM (inactive) and > 46 µM (inactive)
same,Potency,[13],> 20.6 µM (inactive) and > 46 µM (inactive)
same,Potency,[14],inactive
same,Potency,[15],inactive
same,"activity change, negative = inhibition",[2]; at 25.7 µM (top of the series),-2.91% (inactive)
same,"activity change, negative = inhibition",[2]; at 57.5 µM (top of the series),3.5% (inactive)
same,max response,[2]; [20],-7.27% and -5.75%
same,max response,[2]; [21],-5.95% and 13.8%
same,Potency,[3],inactive
same,Potency,[4],inactive
same,Potency,[5],inactive
same,Potency,[6],inactive
same,Potency,[16],inactive
same,outcome,[17],inactive
same,outcome,[18],inactive
same,Potency,[19],inactive
